Assay results reported in the supplement of paper PMC12494721.
Structures can show the parent of a compound that is named as a salt.

Experiments:
Conditions in all cases: 20 µM; incubation time: 27 h, anaerobic, 37 °C;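 for the amine columns active = adjusted P below 0.05 in both replicates with a change the same way and a mean fold change under 0.8 or over 1.25; inactive = the rest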
[1] = test system: Clostridium sporogenes DSM 1664; assay: growth (OD595) fold change vs plate DMSO controls (fold change (ratio)); higher = more growth
Outline: (§1)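 The measure reported is growth, taken as fold change against the median of DMSO controls on the same plate. Anaerobic mGAM cultures in 96-well plates (27 h, 37 °C) were read at 595 nm, blank-subtracted, corrected for compound background using 20 µM compound solutions in water, and multiplied by a calibration factor of 5 to give OD. Any fold change above 1.5 became NA, and 2 biological replicates were averaged.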

[2] = test system: Escherichia coli IAI1; assay: as above
Outline: as §1

[3] = test system: Klebsiella aerogenes DSM 30053; assay: as above
Outline: as §1

[4] = test system: Ruminococcus gnavus DSM 108212; assay: as above
Outline: as §1

[5] = test system: Klebsiella aerogenes DSM 30053; assay: fold change of Histamine concentration vs plate DMSO controls (fold change (ratio)); higher = more amine produced, active = hit call of the paper (significant change in both replicates, either direction)
Outline: (§2)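 In 80 µL wells, cultures of four gut bacterial strains in mGAM started at OD 0.1 before a 1:1 dilution and grew anaerobically at 37 °C for 27 h. Compounds were added to 20 µM final, except sweeteners at 50 µM final. After extraction of whole cultures with cold acetonitrile/methanol plus 0.1% formic acid and centrifugation, amines were measured by LC–triple-quadrupole MS in dynamic MRM mode against external calibration curves, with within-batch drift correction. Values give fold change over DMSO controls on the same plate, averaged across 2 biological replicates.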

[6] = test system: Clostridium sporogenes DSM 1664; assay: fold change of Tryptamine concentration vs plate DMSO controls (fold change (ratio)); higher = more amine produced, active = hit call of the paper (significant change in both replicates, either direction)
Outline: as §2

[7] = test system: Ruminococcus gnavus DSM 108212; assay: as above
Outline: as §2

[8] = test system: Escherichia coli IAI1; assay: fold change of Putrescine concentration vs plate DMSO controls (fold change (ratio)); higher = more amine produced, active = hit call of the paper (significant change in both replicates, either direction)
Outline: as §2

[9] = test system: Klebsiella aerogenes DSM 30053; assay: as above
Outline: as §2

[10] = test system: Escherichia coli IAI1; assay: fold change of Cadaverine concentration vs plate DMSO controls (fold change (ratio)); higher = more amine produced, active = hit call of the paper (significant change in both replicates, either direction)
Outline: as §2

[11] = test system: Klebsiella aerogenes DSM 30053; assay: as above
Outline: as §2

[12] = test system: Ruminococcus gnavus DSM 108212; assay: fold change of 2-Phenylethylamine concentration vs plate DMSO controls (fold change (ratio)); higher = more amine produced, active = hit call of the paper (significant change in both replicates, either direction)
Outline: as §2

Row | Structure (SMILES) | growth [1] | growth [2] | growth [3] | growth [4] | fold change of Histamine concentration [5] | fold change of Tryptamine concentration [6] | fold change of Tryptamine concentration [7] | fold change of Putrescine concentration [8] | fold change of Putrescine concentration [9] | fold change of Cadaverine concentration [10] | fold change of Cadaverine concentration [11] | fold change of 2-Phenylethylamine concentration [12]
1 | Nc1ccncc1 [Dalfampridine] | 0.947 | 0.992 | 1.02 | 0.985 | 0.957 (inactive) | 1 (inactive) | 1 (inactive) | 0.968 (inactive) | 0.989 (inactive) | 0.957 (inactive) | 1 (inactive) | 0.991 (inactive)
2 | CC(C)=CC1C(C(=O)OCc2cccc(Oc3ccccc3)c2)C1(C)C (configuration not stated) [Phenothrin] | 0.963 | 1.02 | 1.05 | 1.06 | 0.924 (inactive) | 1.02 (inactive) | 1.05 (inactive) | 1.07 (inactive) | 1.02 (inactive) | 1.03 (inactive) | 1.01 (inactive) | 1.06 (inactive)
3 | NCC1(CC(=O)O)CCCCC1 [Gabapentin] | 1.14 | 1.15 | 1.03 | 1 | 1.04 (inactive) | 0.986 (inactive) | 1.03 (inactive) | 1.03 (inactive) | 1 (inactive) | 1.02 (inactive) | 0.985 (inactive) | 1.07 (inactive)
4 | O=C(CCCN1CCC(n2c(=O)[nH]c3ccccc32)CC1)c1ccc(F)cc1 [Benperidol] | 1.07 | 0.943 | 0.941 | 0.827 | 1 (inactive) | 1.01 (inactive) | 1.03 (inactive) | 0.998 (inactive) | 1.02 (inactive) | 1.02 (inactive) | 1.02 (inactive) | 1.05 (inactive)
5 | N#Cc1nn(-c2c(Cl)cc(C(F)(F)F)cc2Cl)c(N)c1[S+]([O-])C(F)(F)F (configuration not stated) [Fipronil] | 1.26 | 1.11 | 1.1 | 1.28 | 0.947 (inactive) | 1.05 (inactive) | 1 (inactive) | 1.03 (inactive) | 0.981 (inactive) | 1.01 (inactive) | 1 (inactive) | 1.04 (inactive)
6 | O=C(NC(=O)c1c(F)cccc1F)Nc1ccc(OC(F)(F)C(F)OC(F)(F)F)c(Cl)c1 (configuration not stated) | 0.972 | 1.03 | 1.01 | 0.995 | 0.951 (inactive) | 0.981 (inactive) | 1.01 (inactive) | 1.01 (inactive) | 0.928 (inactive) | 0.872 (inactive) | 1.01 (inactive) | 0.957 (inactive)
7 | CS(=O)(=O)NC(=O)c1cc(Oc2ccc(C(F)(F)F)cc2Cl)ccc1[N+](=O)[O-] | 0.96 | 0.996 | 1.08 | 1 | 0.93 (inactive) | 0.985 (inactive) | 1.02 (inactive) | 1.04 (inactive) | 1.01 (inactive) | 1.01 (inactive) | 1.02 (inactive) | 0.99 (inactive)
8 | CCc1cc(C)cc(CC)c1-c1c(OC(=O)C(C)(C)C)n2n(c1=O)CCOCC2 | 0.933 | 1.05 | 0.985 | 0.919 | 0.979 (inactive) | 1.11 (inactive) | 0.99 (inactive) | 1.02 (inactive) | 1.01 (inactive) | 1.05 (inactive) | 0.994 (inactive) | 0.985 (inactive)
9 | COC(=O)NC(=S)Nc1ccccc1NC(=S)NC(=O)OC | 1.11 | 1.02 | 0.97 | 0.994 | 0.974 (inactive) | 1.02 (inactive) | 0.971 (inactive) | 0.954 (inactive) | 0.972 (inactive) | 0.974 (inactive) | 1.01 (inactive) | 0.936 (inactive)
10 | CN(C)[C@@H]1C(=O)C(C(N)=O)=C(O)[C@@]2(O)C(=O)C3=C(O)c4c(O)cccc4[C@@](C)(O)[C@H]3[C@H](O)[C@@H]12 [Oxytetracycline dihydrate] | 0.0153 | 0.133 | 0.113 | 0.955 | 0.0509 (active) | 0.0182 (active) | 0.898 (inactive) | 0.279 (active) | 0.46 (active) | 0.113 (active) | 0.413 (active) | 0.92 (inactive)
11 | CC1C=CC=CCCC=CC=CC=CC=CC(OC2OC(C)C(O)C(N)C2O)CC2OC(O)(CC(O)C(O)CCC(O)CC(O)CC(O)CC(=O)OC(C)C(C)C1O)CC(O)C2C(=O)O (configuration not stated) [Nystatine] | 0.964 | 0.993 | 1.01 | 1.16 | 0.962 (inactive) | 0.989 (inactive) | 1.01 (inactive) | 0.999 (inactive) | 1 (inactive) | 1.05 (inactive) | 1.01 (inactive) | 0.998 (inactive)
12 | CC(C)(C)NCC(O)c1ccccc1Cl (configuration not stated) [Tulobuterol Hydrochloride] | 0.953 | 0.972 | 0.966 | 1.11 | 0.972 (inactive) | 1 (inactive) | 1.01 (inactive) | 1.02 (inactive) | 1.02 (inactive) | 0.993 (inactive) | 1.01 (inactive) | 1.03 (inactive)
13 | CN(C)C(CSS(=O)(=O)O)CSS(=O)(=O)O | 1.11 | 0.998 | 0.99 | 0.931 | 1.01 (inactive) | 0.933 (inactive) | 1.02 (inactive) | 1.04 (inactive) | 0.999 (inactive) | 1.02 (inactive) | 0.988 (inactive) | 0.987 (inactive)
14 | CC(C)c1cccc(C(C)C)c1O [Propofol] | 1.24 | 1.01 | 1 | 1.03 | 1.05 (inactive) | 0.931 (inactive) | 0.964 (inactive) | 0.865 (inactive) | 1.01 (inactive) | 1.34 (active) | 0.989 (inactive) | 0.908 (inactive)
15 | CN1[C@@H]2C[C@@H](OC(=O)[C@H](CO)c3ccccc3)C[C@H]1[C@@H]1O[C@@H]12 [Scopolamine hydrochloride] | 1.07 | 1.01 | 1.03 | 1.08 | 0.953 (inactive) | 1.2 (inactive) | 1.08 (inactive) | 1.17 (inactive) | 0.965 (inactive) | 0.948 (inactive) | 1.02 (inactive) | 1.12 (inactive)
16 | COc1ncc(F)c2nc(S(=O)(=O)Nc3c(F)cccc3F)nn12 | 1.08 | 0.984 | 1.08 | 1.15 | 0.874 (inactive) | 1.04 (inactive) | 0.984 (inactive) | 1.01 (inactive) | 0.997 (inactive) | 0.998 (inactive) | 1.03 (inactive) | 0.993 (inactive)
17 | CNC(=O)c1cc(Cl)cc(C)c1NC(=O)c1cc(Br)nn1-c1ncccc1Cl | 0.896 | 1.11 | 1.06 | 1.17 | 0.901 (inactive) | 0.953 (inactive) | 0.997 (inactive) | 1.02 (inactive) | 0.982 (inactive) | 0.964 (inactive) | 0.999 (inactive) | 1.01 (inactive)
18 | CCCCN(CCCC)SN(C)C(=O)Oc1cccc2c1OC(C)(C)C2 | 1.06 | 1.03 | 1.01 | 0.993 | 1.01 (inactive) | 0.965 (inactive) | 1.01 (inactive) | 1.05 (inactive) | 1.02 (inactive) | 1.03 (inactive) | 0.998 (inactive) | 0.987 (inactive)
19 | COc1cc([C@@H]2c3cc4c(cc3[C@H](O)[C@H]3COC(=O)[C@H]23)OCO4)cc(OC)c1OC [Podophyllotoxin] | 1.13 | 1.18 | 1.14 | 0.888 | 0.958 (inactive) | 1.01 (inactive) | 1.03 (inactive) | 1.06 (inactive) | 1.02 (inactive) | 0.931 (inactive) | 1.02 (inactive) | 1.02 (inactive)
20 | C#CCOc1ccc(CCNC(=O)C(OCC#C)c2ccc(Cl)cc2)cc1OC (configuration not stated) | 1 | 1.06 | 1.03 | 0.954 | 0.95 (inactive) | 0.986 (inactive) | 0.989 (inactive) | 1.05 (inactive) | 1.01 (inactive) | 0.933 (inactive) | 1.01 (inactive) | 0.964 (inactive)
21 | c1ccc2c(c1)cc1ccc3cccc4ccc2c1c34 [Benzo[a]pyrene] | 0.972 | 1.03 | 1.06 | 1.01 | 0.948 (inactive) | 1.03 (inactive) | 1.01 (inactive) | 0.977 (inactive) | 1.01 (inactive) | 1 (inactive) | 1 (inactive) | 1.04 (inactive)
22 | CC(C)N(CCC(C(N)=O)(c1ccccc1)c1ccccn1)C(C)C (configuration not stated) [Disopyramide] | 1.08 | 1.04 | 1.01 | 0.817 | 0.927 (inactive) | 0.996 (inactive) | 1 (inactive) | 1.06 (inactive) | 0.996 (inactive) | 1.01 (inactive) | 1 (inactive) | 0.972 (inactive)
23 | C#CCN1C(=O)COc2cc(F)c(N3C(=O)C4=C(CCCC4)C3=O)cc21 | 0.947 | 0.989 | 1 | 0.933 | 1.02 (inactive) | 1.14 (inactive) | 0.98 (inactive) | 1.01 (inactive) | 1.01 (inactive) | 1.04 (inactive) | 0.988 (inactive) | 0.969 (inactive)
24 | CC1(C)C(C=C(Cl)Cl)C1C(=O)OC(C#N)c1cccc(Oc2ccccc2)c1 (mixture of isomers) | 1.13 | 1.01 | 0.982 | 1.04 | 1.02 (inactive) | 0.975 (inactive) | 1.02 (inactive) | 0.971 (inactive) | 1.02 (inactive) | 0.994 (inactive) | 1.01 (inactive) | 1 (inactive)
25 | CCOP(=S)(OCC)Oc1nc(Cl)c(Cl)cc1Cl | 1.13 | 0.998 | 1.04 | 0.945 | 0.882 (inactive) | 1.01 (inactive) | 0.936 (inactive) | 0.986 (inactive) | 1.01 (inactive) | 1.03 (inactive) | 1.02 (inactive) | 0.873 (inactive)
26 | CCN(CC)C(C)C(=O)c1ccccc1 (configuration not stated) [Amfepramone hydrochloride] | 1.04 | 1.05 | 1.02 | 1.06 | 0.955 (inactive) | 1.03 (inactive) | 1.06 (inactive) | 1.06 (inactive) | 0.982 (inactive) | 0.938 (inactive) | 1.01 (inactive) | 1.06 (inactive)
